HT1080NT lethal = kills 2HG-producing HT-1080-NT fibrosarcoma cells; HT-1080-NT fibrosarcoma viability, CellTiter-Glo ATP luminescence, 48 h; Potency, µM (titrated, usually from 46.1 µM), for inactives: at the highest dose activity, negative = less viability, hits mostly cytotoxic; hit rate 1.6% among 360,000;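 further: NT is the 2HG producing partner of a matched IDH1 knockdown line; potency means the concentration at half of the fitted maximal effect; 0% = DMSO-treated cells and -100% = media-only wells without cells; nearly all actives have a fitted effect of over 55% in size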
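750 cells/well, RPMI + 5% FBS; 2 h settle, compound pin-transfer, 48 h at 37 degrees C. CellTiter-Glo 10 min RT, luminescence. Normalized to DMSO and media-only wells.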
TDP1 cell noCPT = qHTS for Inhibitors of human tyrosyl-DNA phosphodiesterase 1 (TDP1): qHTS in cells in absence of CPT. DT40 Tdp1-/- hTDP1 cells, no CPT, ATP luminescence, 48 h. Potency, µM (titrated, usually from 46.2 µM), inactives show at the top dose activity change, negative = growth inhibition, actives largely listed as inhibitors. hit rate 15% among 420,000; further: potency means the concentration at half of the fitted maximal effect; nearly all actives have a fitted effect of over 55% in size
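Camptothecin absent (DMSO only). Human TDP1-complemented DT40 knockout cells, 400 cells/well, 37 °C for minimum 48 hr; ATP measured via CellTiter-Glo, 30 min dark incubation, luminescence.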
IL1B secr inh = blocks inflammasome-driven IL-1 beta release. THP-1 LPS/ATP IL-1B secretion, AlphaLISA, 16 h; stronger effect = lower value. activity change, % at 57.5 µM. hit rate 4.7% among 360,000. AID 743279; in the data active means activity change below about -50%; inconclusive means mostly about -30% to -49%
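Secreted IL-1B measured by AlphaLISA bead assay after 16 h compound exposure of THP-1 cells; compounds (final up to 57.5 uM) added 1 h before LPS (250 ng/mL) and ATP (1.25 mM) stimulation; lower signal means less secretion.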
HT1080 IDH1KD tx = toxicity to HT-1080 IDH1 knockdown cells (counter line); HT-1080 IDH1 knockdown viability, ATP luminescence, 48 h; Potency, µM (top dose mostly 46.1 µM), for inactives: at the highest dose activity, negative = toxicity, most hits filed as cytotoxic; hit rate 2% among 360,000;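 further: potency means the concentration at half of the fitted maximal effect; 0% = DMSO wells and -100% = cell-free medium wells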
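Knockdown cells (IDH1KD HT-1080) received compounds 2 h after plating at 750 cells/well and were kept 48 h at 37 °C in 5% FBS RPMI. A CellTiter-Glo luminescence read gave % activity for curve fitting.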
DT40 TDP1 CPT = growth inhibition of DT40 Tdp1-/-;hTDP1 cells with camptothecin (screen for TDP1 inhibitors) | chicken DT40 Tdp1-/-;hTDP1 cells + 20 nM CPT, ATP luminescence, 48 h | Potency, µM (top dose mostly 46.2 µM), for the others: top-dose activity change, negative = growth inhibition, usual class: inhibitors | hit rate 12% among 420,000 | AID 686979; further: potency means the concentration at half of the fitted maximal effect; nearly all actives have a fitted effect of over 55% in size
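Chicken DT40 Tdp1-/- cells complemented with human TDP1, 400 cells/well, exposed to compounds plus 20 nM camptothecin for at least 48 h at 37 C; viability read as ATP content by CellTiter-Glo luminescence.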
An asterisk follows results filed as active; ? = inconclusive; nt = no result shown; [ ] = remark or other dose. Most compounds without a hit are left out; they make up all but 19% or so of the library. Unless noted, the call rests on the fitted dose curve; in most records, active means well fitted curve in the direction sought with a large enough effect; inconclusive means small, poorly fitted or top-dose-only effect, or another doubt; inactive means no such curve, though single readings can be large; an effect the other way counts as inactive or inconclusive. Unless noted, on the % scale 0 is the no-effect control and ±100 the full control effect.

SMILES	HT1080NT lethal	TDP1 cell noCPT	IL1B secr inh	HT1080 IDH1KD tx	DT40 TDP1 CPT
O=c1[nH]c(-c2ccccn2)nc2sc(-c3ccccc3)cc12	?	2.1µM*	-102*	-30%	2.3µM*
Cc1ccc(CN2CCC(Oc3cccc(C(=O)N(C)CCN(C)C)c3)CC2)cc1C	?	?	-65*	21µM*	?
CNC(=S)N1N=C(c2ccc(Br)cc2)CC1c1ccc(N(C)C)cc1 (centres undefined)	21%	?	-25	11%	?
CCCCN1C(=O)/C(=C/C=C2\SCCN2C)SC1=S	-3%	-71%	-50*	-20%	?
O=C(NCCc1ccccc1)C1CCCN(c2ncnc3c2nc2n3CCCCC2)C1 (centres undefined)	-1%	?	25	-1%	?
COC(=O)c1cccc(NC(=O)c2ccc3c(c2)C(=O)N(C(C)(C)C)C3=O)c1	-4%	?	-54*	-1%	-5%
O=C(/C=C(\O)c1ccccc1)c1ccccc1O	nt	8.2µM*	nt	nt	16µM*
COc1ccc(C(=O)/C=C/c2ccc(O)cc2)c(O)c1C/C=C(\C)CCC=C(C)C	?	?	-87*	?	?
CCCN(CC1CC1)C(=O)COC(=O)c1oc2ccc(OCC)cc2c1C	-8%	6.5µM*	-4	-7%	-18%
CC(CN1CCOCC1)OC(=O)c1ccccc1Cl (centres undefined)	21%	0%	-18	14%	13%
CCc1ccc(OCC(=O)N/N=C(\C)c2ccccc2OC(F)F)cc1	-11%	16µM*	-11	-8%	16µM*
O=C(Nc1ccccc1)Nc1ccc(F)c([N+](=O)[O-])c1	-4%	16µM*	-90*	3%	16µM*
COC(=O)[C@H]1C[C@H](OC(=O)NCc2ccccc2F)[C@@]2(O)CN(S(=O)(=O)c3ccc(C)cc3)CC2[C@H]1C(=O)OC (some centres undefined)	2%	23µM*	0	1%	?
Cc1ccc(NC(=S)NC2CCCCC2)cc1S(=O)(=O)N(C)C	2%	?	0	-16%	?
Cn1cc(C(=O)NCCc2ccc(Cl)cc2)c(=O)c2cc(S(=O)(=O)N3CCCCC3)ccc21	nt	9%	nt	nt	-5%
Cc1nc(-c2cccc(S(=O)(=O)N3CCC(C)CC3)c2)cs1	-3%	?	11	-2%	?
CC1CCN(C(=O)CNC(=O)CNC(=O)Cc2ccccc2)CC1	4%	7%	6	6%	-10%
CN(CC(=O)N1CCN(c2cccc(Cl)c2)CC1)S(=O)(=O)c1cccs1	-26%	16µM*	?	3%[9.24 µM]	?
CC(=O)C1=C(C)OC(N)=C(C#N)C1c1cccc([N+](=O)[O-])c1 (centres undefined)	-3%	?	5	-9%	?
Cc1cccc(N2CCN(S(=O)(=O)c3cc(C(=O)Nc4ccccc4Cl)ccc3F)CC2)c1C	nt	23µM*	nt	nt	?
O=[N+]([O-])c1ccc(-c2cn3nc(-c4ccccc4)c(-c4ccccc4)nc3n2)cc1	?	?	nt	28%	4%
Cn1c(=O)n(Cc2ccccc2Cl)c(=O)c2c1nc1n2CCN1c1ccccc1	nt	-28%	nt	nt	-7%
S=C(NCCCN1CCN(CCCNC(=S)NC2CCCCC2)CC1)NC1CCCCC1	?	15µM*	-15	?	15µM*
Cc1ccc(-c2nnn(CC(=O)N(c3ccc(F)cc3)C(C(=O)NC3CCCC3)c3ccco3)n2)o1 (centres undefined)	-30%[9.24 µM]	?	93	-22%	15µM*
CC1(C)CC(=O)C2=C(C1)N(c1ccc(F)cc1)C(=O)CC2c1ccsc1 (centres undefined)	4%	-27%	-7	-2%	-22%
SMILES	HT1080NT lethal	TDP1 cell noCPT	IL1B secr inh	HT1080 IDH1KD tx	DT40 TDP1 CPT
CC1(NC(=O)Cc2csc(-c3cccc(Cl)c3)n2)CCS(=O)(=O)C1 (centres undefined)	0%	?	1	1%	-24%
CCCOc1ccc(C(O)(CCC)CCN2CCCCC2)cc1 (centres undefined)	-4%	23µM*	-10	-4%	21µM*
Cc1occc1C(=O)N(C)CC1CCCN(CCc2ccc(Cl)cc2)C1 (centres undefined)	-9%	21µM*	-22	-17%	?
CCCCN(C)C(=O)C1CCCN(S(=O)(=O)c2ccc3c(c2)oc(=O)n3C)C1 (centres undefined)	-1%	-11%	-5	-1%	?
Cc1cc(C)c2oc(C(=O)Nc3c(C(=O)c4ccccc4)oc4ccccc34)cc(=O)c2c1	nt	-21%	nt	nt	14%
COc1ccc(C(=O)NCc2ccc3c(c2)CCN3C(=O)c2ccc(Cl)cc2)c(OC)c1	nt	18µM*	nt	nt	18µM*
CCOC(=O)c1c(C)[nH]c2cc(Br)c(O)cc12	-13%	-9%	-9	-6%	?
COCCOC(=O)c1[nH]c2c(c1C)C(=O)CC(c1ccccc1)C2 (centres undefined)	1.6µM*	0.92µM*	36	1.3µM*	0.65µM*
Cc1ccsc1C(=O)N(C)CC(=O)Nc1ccccc1Br	2%	-16%	-3	12%	-2%
Cc1cccc(NC(=O)COc2cccc3c(=O)n(C)ccc23)c1C	nt	18µM*	nt	nt	23µM*
CCOc1ccccc1Nc1nnc(SCC(=O)Nc2nc(-c3ccc(OC)cc3)cs2)s1	-5%	-16%	7	9%	-24%
COc1cc(C)c(Cl)cc1S(=O)(=O)n1cnc(C)c1	8%	-13%	8	0%	-7%
CCc1ccc(C(=O)NNc2cc(Cl)cc(Cl)c2)cc1	-28%	-28%	-30	?	-23%
COc1ccc(-c2cc(C)no2)cc1S(=O)(=O)NCCCN1CCN(c2ccccc2)CC1	-18%	23µM*	-9	-12%	?
CC(=O)c1c(C)[nH]c(C(=O)OCC(=O)Nc2ccc3c(c2)OCCO3)c1C	3%	21µM*	26	5%	?
COC(=O)c1cc(C)nc2c1C(=O)C(=O)C=C2N1CCOCC1	6.5µM*	1µM*	-100*	5.2µM*	3.3µM*
COc1ccc(-c2ccc(C(=O)N3CCN(C)CC3)c3occc23)c(C)c1	-16%	6.5µM*	6	-1%	15µM*
Cc1ccc(C2=NOC(=O)/C2=C\C=C\c2ccccc2)cc1	9.2µM*	4.6µM*	-96*	13µM*	4.6µM*
O=c1oc2cc(O)ccc2cc1-c1nnc(Nc2ccccc2F)s1	nt	-20%	nt	nt	7%
Cc1ccc(N2C(=O)C3C(C2=O)N2CCCN2C3c2ccccc2)cc1C (centres undefined)	7%	-7%	0	4%	1%
Cc1c(C(=O)NCc2ccc3c(c2)OCO3)sc(=O)n1Cc1ccc(S(=O)(=O)N(C)C)cc1	-22%	16µM*	-25	?	?
COc1ccc(F)cc1C(=O)C1CCCN(Cc2c(C)n(C)n(-c3ccccc3)c2=O)C1 (centres undefined)	-8%	-4%	-3	3%	11%
O=C(Nc1cc(S(=O)(=O)N2CCOCC2)ccc1N1CCOCC1)c1cccc(S(=O)(=O)N2CCCCC2)c1	-1%	-2%	?	-11%	-24%
COc1cccc(OC)c1C(=O)Nc1ccccc1N1CCCCC1	0%	?	-51*	-5%	?
